Mdm2 MdmX PPI: disrupts the human Mdm2-MdmX interaction; 330,000 compounds, 3% hits; SaOS-2 split-luciferase Mdm2/MdmX complementation, luminescence; inhibition, % at 8 µM; AID 485346;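 active = inhibition of at least 50% at 8 µM in the primary screen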
Target sequence (O15151 whole entry, looked up): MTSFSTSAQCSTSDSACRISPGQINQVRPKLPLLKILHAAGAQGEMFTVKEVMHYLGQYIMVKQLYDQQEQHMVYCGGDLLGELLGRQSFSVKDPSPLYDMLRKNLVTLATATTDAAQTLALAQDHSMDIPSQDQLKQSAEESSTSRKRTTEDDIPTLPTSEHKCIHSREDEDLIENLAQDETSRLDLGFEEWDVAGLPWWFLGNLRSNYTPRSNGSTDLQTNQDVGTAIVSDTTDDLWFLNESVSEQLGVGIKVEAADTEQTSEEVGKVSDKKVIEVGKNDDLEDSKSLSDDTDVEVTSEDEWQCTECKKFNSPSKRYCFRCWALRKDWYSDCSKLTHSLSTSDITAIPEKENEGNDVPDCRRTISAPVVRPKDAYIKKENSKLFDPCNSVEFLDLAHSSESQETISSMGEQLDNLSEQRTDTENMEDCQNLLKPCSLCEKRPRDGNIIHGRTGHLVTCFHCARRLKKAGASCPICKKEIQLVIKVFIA
Target sequence (Q00987 whole entry, looked up): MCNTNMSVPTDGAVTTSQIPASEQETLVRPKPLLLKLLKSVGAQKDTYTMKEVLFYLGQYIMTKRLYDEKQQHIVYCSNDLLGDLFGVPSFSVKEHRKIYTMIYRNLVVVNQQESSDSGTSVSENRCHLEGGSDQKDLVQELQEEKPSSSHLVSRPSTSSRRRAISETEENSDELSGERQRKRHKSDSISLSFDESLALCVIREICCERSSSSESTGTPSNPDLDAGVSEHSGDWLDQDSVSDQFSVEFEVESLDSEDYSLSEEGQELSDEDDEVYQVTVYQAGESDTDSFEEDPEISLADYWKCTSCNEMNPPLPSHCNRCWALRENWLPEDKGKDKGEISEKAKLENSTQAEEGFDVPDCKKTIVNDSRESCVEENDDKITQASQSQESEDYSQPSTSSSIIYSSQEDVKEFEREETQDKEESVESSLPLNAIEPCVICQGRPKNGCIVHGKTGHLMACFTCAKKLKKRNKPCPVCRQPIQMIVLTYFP
aSyn 5UTR inh: 5' untranslated region of α-synuclein, MLPCN primary screen. alpha-synuclein 5'UTR reporter, inhibitor activity. inhibition, % (tested at 7.5 µM). 300,000 compounds, 0.82% hits; in the data active = inhibition above about 60%; inconclusive = no clear call, values can overlap the other calls;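 also: H4 neuroglioblastoma cells stably carrying SNCA 5'UTR luciferase fusion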
Jurkat NFkB inh: lowers PMA/ionomycin-induced NF-kB signal in Jurkat cells; 330,000 compounds, 0.53% hits; AID 435003; inhibition, % at 4 µM; PMA/ionomycin-induced NF-kB luciferase reporter, luminescence; in the data active = inhibition above about 50%
CSC inhib: blocks cancer stem cells | 300,000 compounds, 1.1% hits | cancer stem cell-like cells viability, luminescence | inhibition, % at 7.5 µM; in the data active = inhibition above about 75%; inconclusive = no clear call, values can overlap the other calls; tested in HMLE shEcad cells
Gli-Sufu antag: Gli-Sufu pathway antagonism; Sufu-KO-LIGHT fibroblasts, Gli luciferase reporter luminescence; inhibition, % at 5 µM; 340,000 compounds, 0.74% hits; AID 588413;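 active = inhibition above about 55%, limit read from the data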
697 NFkB inh: lowers PMA/ionomycin-induced NF-kB signal in 697 B cells | 330,000 compounds, 0.33% hits | 697 B-cell NF-kB luciferase reporter, 16 h | inhibition, % at 4 µM; in the data active = inhibition above about 35%
Mdm2 MdmX conf: human Mdm2/MdmX binding inhibition, confirmed; 10,000 compounds, 55% hits; inhibition, % at 8 µM; shares compounds with Mdm2 MdmX PPI; luminescent assay; in the data active = inhibition above about 40%
Full FLuc ctr: counter-screen for Mdm2/MdmX inhibitors: full-length luciferase | 6,200 compounds, 77% hits | inhibition, % at 8 µM | SaOS-2 full-length luciferase counterscreen, luminescence | shares compounds with Mdm2 MdmX PPI;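 active = mean inhibition at 8 µM reaching about 37%, which flags the compound as non-specific, limit read from the data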;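 also: p53-null SaOS-2 cells with luciferase driven by a doxycycline-inducible promoter; compound on cells about two nights before reading with doxycycline added after day one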
Each line names hits and unclear results; the compound was inactive in the other large screens (follow-up assays come after a bar, where shown). Hits are enriched below; roughly 4.5% of the tested compounds scored in any of these assays.

Cc1onc(-c2ccccc2Cl)c1C(=O)N1CCN(c2cccc(Cl)c2)CC1	Mdm2 MdmX PPI 54.3, aSyn 5UTR inh 67.3 | Mdm2 MdmX conf 59.1 | Full FLuc ctr 56.8
CCOc1ccccc1CN1CCNC(=O)C1CC(=O)NCc1ccccn1 (centres undefined)	none
Cc1c(C#N)c(NC(=O)CCl)n(Cc2ccc(F)cc2)c1C	Mdm2 MdmX PPI 89.2 | Mdm2 MdmX conf 50.8 | Full FLuc ctr 42.6
Oc1ccc(Nc2nc(N3CCCC3)c3ccccc3n2)cc1	Mdm2 MdmX PPI 85, Gli-Sufu antag 58 (no result: CSC inhib) | Mdm2 MdmX conf inactive
CC(C)(C)N(Cc1ccccc1)C(=O)COC(=O)CN1C(=O)NC2(CCCC2)C1=O	none
Cc1nnc2c3ccccc3c(-c3cccs3)nn12	Mdm2 MdmX PPI 54.1 | Mdm2 MdmX conf inactive | Full FLuc ctr 53.4
C=CCOc1ccccc1CNc1ccc2c(c1)OCCO2	Mdm2 MdmX PPI 64.0 | Mdm2 MdmX conf 65.0 | Full FLuc ctr 68.6
COc1ccc(Sc2nnc(Cc3ccccc3)c3ccccc23)cc1	Mdm2 MdmX PPI 71.5 | Mdm2 MdmX conf 47.5 | Full FLuc ctr 87.7
CCCn1nc(C(=O)Nc2ccc3c(c2)OCCO3)c2ccccc2c1=O	none (no result: aSyn 5UTR inh, CSC inhib)
COC(=O)C1=C(C)N(Cc2ccccc2)C(=NCc2ccccc2)N[C@H]1c1cccc(C(F)(F)F)c1	Mdm2 MdmX PPI 98, CSC inhib 122 (no result: aSyn 5UTR inh) | Mdm2 MdmX conf inactive
COc1ccc(CCNC(=O)C2CCN(Cc3nc(-c4ccccc4C)oc3C)CC2)cc1OC	none
COc1ccc(CN(C2CC2)S(=O)(=O)c2ccccc2Br)cc1	Mdm2 MdmX PPI 51 (no result: aSyn 5UTR inh, Jurkat NFkB inh, CSC inhib) | Mdm2 MdmX conf inactive
COc1ccc(OC)c(NC(=O)C2CCC(CNc3c(N4CCC(C)CC4)c(=O)c3=O)CC2)c1 (centres undefined)	Mdm2 MdmX PPI 52 | Mdm2 MdmX conf inactive
O=C(NCCN1CCOCC1)c1ccc2ccccc2c1	none
Cc1cc2c(C)cc(=O)[nH]c2cc1NC(=O)CCl	none
O=C(NCCc1ccccc1)c1c(O)c2ccccc2[nH]c1=O	none
O=C(CCl)Nc1ccccc1Sc1ccc(Cl)cc1	Mdm2 MdmX PPI 79, aSyn 5UTR inh 93 | Mdm2 MdmX conf 71 | Full FLuc ctr 55
N#Cc1c(NC(=O)CSc2ncc(-c3ccccc3)n2CC2CCCO2)sc2c1CCCC2 (centres undefined)	Mdm2 MdmX PPI 76 (no result: CSC inhib) | Mdm2 MdmX conf 42 | Full FLuc ctr 67
COc1ccccc1N1CCN(C(=O)c2sc3ncnc(N4CCN(c5ccccn5)CC4)c3c2C)CC1	Mdm2 MdmX PPI 56 (no result: CSC inhib) | Mdm2 MdmX conf 48 | Full FLuc ctr 88
Clc1ccccc1Nc1nc(-c2ccncc2)nc2ccccc12	none
Cc1ccc(CN2CCSc3ccc(C(=O)NCCCN4CCOCC4)cc32)cc1	none
COCCCNc1nc(N)c([N+](=O)[O-])c(Nc2cc(OC)ccc2OC)n1	Mdm2 MdmX PPI 69.8, aSyn 5UTR inh inconclusive | Mdm2 MdmX conf inactive
Cc1ccc(S(=O)(=O)c2nnn3c2nc(Nc2cccc(C)c2)c2ccccc23)cc1	Mdm2 MdmX PPI 54 | Mdm2 MdmX conf inactive
CN1OC(COC(=O)c2ccc(Cl)cc2Cl)CC1c1ccccc1 (centres undefined)	none
Cc1cc(/C=C2\SC(=O)N(C)C2=O)c(C)n1-c1ccc(S(N)(=O)=O)cc1	none
N=C1C(c2nc3ccccc3s2)=C(O)CN1NC(=O)c1c[nH]c2ccccc12	none
Cc1ccc2c(C(=O)CN3CCN(C(=O)c4ccco4)CC3)c(C)[nH]c2c1	none
Cc1c2ccccc2cc(Cc2ccccc2)[n+]1C	none
CC(C)(C)n1nc(-c2ccc(F)cc2)c2c(N)ncnc21	Mdm2 MdmX PPI 59, aSyn 5UTR inh 71 | Mdm2 MdmX conf 55 | Full FLuc ctr 50
O=C(CCS(=O)(=O)c1ccc(F)cc1)Nc1nc(-c2ccccn2)cs1	Mdm2 MdmX PPI 69 | Mdm2 MdmX conf 43 | Full FLuc ctr 39
